High-throughput results as filed in PubChem BioAssay.
mHTT CaM bind = mutant huntingtin-calmodulin interaction inhibitors – biochemical, AlphaScreen, primary screen | P42858 | AlphaScreen His-mHTT/GST-CaM binding, luminescence | inhibition, % at 15 µM | 190,000 tested, 3.6% active | AID 1671202, 2021;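 further: 0% = both proteins with DMSO and 100% = one protein alone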
Pf apPOL block = Pf-apPOL inhibitors, biochemical, fluorescence; inhibition, % at 10 µM; Plasmodium falciparum apicoplast DNA polymerase (apPOL); 210,000 tested, 0.25% active; Recombinant Pf-apPOL, molecular beacon fluorescence, 1.5 h; AID 1794808, 2022
* hit, by the source's call; . = not tested or not shown. Only some compounds are listed: those with a hit (about 3.5% of all), similar ones and a draw of the others. No stated cut-off is given here; in the data, active means inhibition above about 50%; inactive means the rest.

SMILES	mHTT CaM bind	Pf apPOL block
Cc1c(Cc2ccccc2)sc(NC(=O)Nc2ccccc2)c1C(N)=O	17	-6
O=C(NCc1ccncc1)C1COC2(CCCCC2)N1C(=O)c1ccc(F)cc1 (stereo unspecified)	-6	1
CSc1nnc2c(n1)OC(/C=C/c1ccco1)Nc1ccc(Br)cc1-2 (stereo unspecified)	92*	-3
COc1ccc(OC)c(N2Cc3ccc(OC)c(OC)c3C2=O)c1	10	-7
CCSc1ccc(C(N)=NOC(=O)C(C)(C)C)cn1	.	-9
COc1ccccc1-n1ncc2c(C)nnc(SCC(=O)Nc3cc(C)on3)c21	-13	-4
O=C(C=Cc1ccc([N+](=O)[O-])cc1)c1cc2ccccc2oc1=O	2	1
CCN1CCC2(CC1)N=C(c1ccccc1)CC(c1cc(Cl)ccc1O)N2 (stereo unspecified)	47	-1
Cc1ccnc(N2CCCC(C(=O)N3CCN(c4cccc(C(F)(F)F)c4)CC3)C2)n1 (stereo unspecified)	78*	2
COc1ccc(NC(=O)c2cc3cn(C4CC4)cc3s2)c(C)c1	52*	10
CC1Oc2ccccc2OC1C(=O)Nc1sccc1C(N)=O (stereo unspecified)	8	2
CCn1cnc2ccc(C(=O)NC3CC3)cc2c1=O	-4	-5
CC(=O)Nc1ccc2c(c1)CCC2	.	-7
Cc1sc(NC(=O)c2ccccc2[N+](=O)[O-])nc1-c1ccc(Cl)cc1Cl	41	-10
COc1cc(Br)cc2c1OC(c1ccc3c(c1)OCO3)C([N+](=O)[O-])=C2 (stereo unspecified)	68*	-3
CS(=O)(=O)c1ccc(Sc2cccc3cccnc23)c([N+](=O)[O-])c1	4	1
O=C(c1cccs1)N1CCCC(c2ccnc(Nc3cccc(F)c3)n2)C1 (stereo unspecified)	93*	-1
Brc1csc(CN2CCc3nc(N4CCOCC4)ncc3C2)c1	57*	4
Cc1cc(C(=O)N2CCCn3nc(-c4cccs4)cc3C2)no1	-4	-10
O=C(NCc1ccc(F)cc1)N1CCC2(CC1)Nc1cc(F)ccc1-n1cccc12	59*	2
CC1CCc2onc(C(=O)N(CCC#N)c3ccccc3)c2C1 (stereo unspecified)	-2	-1
O=C1Nc2ccc(Cl)cc2/C1=C/c1ccccc1F	19	7
CCCCCc1cc(=O)oc2c(C(CCN3CCCCC3)c3ccc(OC)cc3)c(OC)cc(OC)c12 (stereo unspecified)	100*	-19
Cc1nc2cc(N3CC(C(=O)NCc4ccc(OC(C)C)cc4)CC3=O)ccc2o1 (stereo unspecified)	100*	-1
O=[N+]([O-])c1cc(Cl)ccc1NCCCNS(=O)(=O)c1ccccc1	53*	-1
SMILES	mHTT CaM bind	Pf apPOL block
CCCc1[nH]nc(-c2ccc(Cl)cc2)c1NC(C)=O	-3	3
CC(=O)N1CCN(c2nc3c(s2)CC(C(=O)Nc2cccc(Cl)c2)CC3)CC1 (stereo unspecified)	47	-3
CCC(C(=O)Nc1ccccc1Cl)c1ccccc1 (stereo unspecified)	-30	-2
O=C(Nc1ccc2nn(-c3ccccc3)nc2c1)c1ccc(Cl)c([N+](=O)[O-])c1	6	6
Cc1ccc(C(=O)N2CCC(Cc3nnc(-c4ccccc4)o3)CC2)cc1C	8	0
O=C(Cc1c[nH]c2ccccc12)N(Cc1cccs1)C1(C(=O)NC2CCCC2)CCCCC1	0	-6
COc1nn(C)cc1C(=O)Nc1nnc(-c2ccco2)o1	-5	0
Cc1ccc(C(=O)N2Cc3ccccc3CC2C(=O)O)cc1 (stereo unspecified)	53*	-1
Cc1ccc(-c2nc(N)nc(N)n2)cc1Cl	.	-11
CC1CCN(C(=O)C2CC(=O)N(CCc3c[nH]c4ccc(F)cc34)C2)CC1 (stereo unspecified)	19	0
COC(=O)C1OC(O)C(O)C(O)C1O (stereo unspecified)	.	96*
COc1ccc(C(=O)Nc2ccc(N(C)C)cc2)cc1[N+](=O)[O-]	58*	-6
CCc1ccc(-c2csc(Nc3cc(OC)c(Cl)cc3OC)n2)cc1	12	3
COc1ccc(C2OC(=O)C(C)(C)C(=O)C23CCCCC3)cc1 (stereo unspecified)	-2	-1
Cc1cccc(Oc2ccc(N3C(=O)C=CC3=O)cc2)c1C	49	-9
CCCN(CC1CC1)c1cc2c(c3c1ccn3C)C1CCC2C1 (stereo unspecified)	74*	-2
